# Measured values taken from ChEMBL document CHEMBL1157539, “Thousands of chemical starting points for antimalarial lead identification” (Nature, 2010).
# Assays:
# Assay type in all cases: functional
# Plasmodium falciparum [1] = assay: GSK_TCMDC: Inhibition of Plasmodium falciparum 3D7 in whole red blood cells, using parasite LDH activity as an index of growth. Test compounds present at 2uM
# Plasmodium falciparum [2] = assay: GSK_TCMDC: Inhibition of Plasmodium falciparum Dd2 in whole red blood cells, using parasite LDH activity as an index of growth. Test compounds present at 2uM
# HepG2 = assay: GSK_TCMDC: Percent inhibition of human HepG2 cell line. Test compounds present at 10uM.
SMILES,Inhibition (Plasmodium falciparum [1]) [%],Inhibition (Plasmodium falciparum [2]) [%],Inhibition (HepG2) [%]
CC(=O)Nc1ccc(CN(Cc2cccc(OC(C)(C)C)c2)Cc2ccc3c(c2)OCCO3)cc1,95,96,0
CCc1c(C)nc(-n2nc(C)cc2NC(=O)c2ccc(OC)cc2OC)[nH]c1=O,96,57,42
N#Cc1cccc(CNC(=O)c2cccc(Nc3ccnc4ccc(F)cc34)c2)c1.O=C(O)C(F)(F)F,87,26,0
COc1cc(Nc2ccnc3ccc(C(C)(C)C)cc23)cc(OC)c1OC,100,80,12
COc1cccc(OCC2CCCN(CCCCNC(=O)c3ccc(NC(=O)c4ccc(Cl)cc4)cc3)C2)c1 (configuration not stated),100,49,33
CC(C)CNCc1cccc(-c2ccc(CNc3ccc4ncccc4c3)cc2)c1.O=C(O)C(F)(F)F,94,32,13
O=C(Nc1ccc(O)c(-c2nc3ccccc3[nH]2)c1)c1ccc([N+](=O)[O-])cc1,97,45,0
COc1ccc(-c2nccc(NC(=N)NCc3ccccc3)n2)cc1,83,21,27
Br.CCOC(=O)c1cc(Cl)ccc1OCCCON1C(=N)N=C(N)NC1(C)C,94,95,69
COc1cc2nc(NCCCN3CCCCC3)nc(NCc3ccccc3)c2cc1OC,100,3,12
Cc1ccc(N2C(N)=NC(N)=NC2(C)C)cc1Cl.Cl,90,77,66
Cc1ccccc1C1CCN(C2CCC(NC(=O)/C=C/c3cc(F)ccc3C(F)(F)F)CC2)CC1 (configuration not stated),98,25,90
CCCN(CCCCNC(=O)c1ccc(-c2cccnc2)cc1)C1CCc2c(O)cccc2C1.Cl (configuration not stated),87,16,0
Cc1c(Cl)cccc1S(=O)(=O)Nc1cccc(CCN2CCC(N3CCCCC3)CC2)c1,100,82,38
COCCNCc1cccc(-c2ccc3c(Nc4ccc(Oc5cccnc5)cc4)ccnc3c2)c1,100,99,58
COc1ccc2cc(C(=O)Nc3ccc4c(c3)CCN(C3CCC3)CC4)ccc2c1.O=C(O)C(F)(F)F,100,9,34
O=C(N[C@@H](Cc1ccccc1)C(=O)NC1CCCCCC1)c1ccc(O)c(-c2cccc(C(F)(F)F)c2)c1,98,70,0
COC(=O)c1cccc(NC(=O)NC2CCN(c3ccnc(Nc4cc(OC)c(OC)c(OC)c4)n3)C2)c1 (configuration not stated),99,68,7
Cl.O=C(NC1CCC(CCN2CCc3ccc(-c4cnccn4)cc3CC2)CC1)c1cccc(-n2cccn2)c1 (configuration not stated),93,1,23
O=C(Nc1ccc(Cl)cc1C(=O)Nc1ccncc1)c1ccc(Cl)cc1Cl,99,75,8
Cl.N=C(N)c1ccc(NC(=O)Cc2nc3cc(C(=N)N)ccc3[nH]2)cc1,87,81,4
C=CCOC1OC(COC(c2ccccc2)(c2ccccc2)c2ccccc2)C(OC(C)=O)C(OC(C)=O)C1NC(C)=O (configuration not stated),93,66,0
CS(=O)(=O)c1ccc(CNCc2ccc(-c3cccc(-c4nc5ccccc5[nH]4)c3)cc2)cc1.O=C(O)C(F)(F)F,100,88,17
C=C(C)COc1ccc(-c2n[nH]c(C(F)(F)F)c2-c2ccccc2OC)c(O)c1,98,72,19
O=C(Nc1cc(Cl)ccc1O)c1ccc(Oc2ccc(C(=O)Nc3cc(Cl)ccc3O)cc2)cc1,97,91,32

SMILES,Inhibition (Plasmodium falciparum [1]) [%],Inhibition (Plasmodium falciparum [2]) [%],Inhibition (HepG2) [%]
CC1Cc2ccccc2N1CC(=O)Nc1cc(C(F)(F)F)ccc1-n1cncn1 (configuration not stated),97,97,17
Cc1ccc2ncc(Cl)c(CCN3CCC(NCc4ccc5c(n4)NC(=O)CS5)CC3)c2n1.Cl,90,12,13
CCOC(=O)CCCCCNC[C@H](O)c1ccccc1.Cl,98,0,2
CCOc1ccc2nc3cc([N+](=O)[O-])ccc3c(N)c2c1,99,100,67
CN1CCC(NCc2ccc(-c3cccc(-c4nc5ccccc5[nH]4)c3)cc2)CC1.O=C(O)C(F)(F)F,100,96,50
CCn1c(Cc2ccccc2)nnc1Sc1ccc([N+](=O)[O-])c(C#N)c1,93,72,8
O=C(/C=C/c1ccc(Cl)c(Cl)c1)NCCCCCN1CCC(NC(=O)NC2CCCC2)CC1,99,31,21
Cc1cccc(-c2nn(-c3ccccc3)c3[nH]c(=O)c(CNC4CCCC4)cc23)c1,98,97,18
COc1ccc2c(c1)ncn2-c1cc(OCc2ccncc2Br)c(C(N)=O)s1,95,50,14
O=C(c1ccc(-c2ccccn2)s1)N1CCc2cc3nccc(N4CCN5CCC[C@H]5C4)c3cc21,96,49,0
CCCOc1cc(NC(=O)Nc2ccnc3ccccc23)cc(OCCC)c1.Cl,100,98,6
O=C(O)C(F)(F)F.O=[N+]([O-])c1cccc(CNCC2CCN(CC3CCCCC3)CC2)c1,90,14,11
COc1cccc2c(NN=Cc3ccccc3F)ccnc12,96,37,6
CN1CCN(c2ccnc3ccc(NC(=O)Nc4c(Cl)cccc4Cl)cc23)CC1,96,12,11
CC(C)CCN1C(=O)C(NC(=O)Oc2ccccc2)C(=O)N(CC23CC4CC(CC(C4)C2)C3)c2ccccc21 (configuration not stated),95,4,3
N#Cc1ccc(N/C(=N\c2ccccc2Br)N(C2CCCCC2)C2CCCCC2)c(O)c1,99,96,4
CCN(CC)c1ccccc1CNC(=O)c1cc(Cl)c(N)cc1OC,97,94,6
Cc1cccc2nc(-c3cccc(-c4cccc(NC(=O)C5CC(=O)Nc6ccccc65)c4)c3)[nH]c12 (configuration not stated),85,25,13
CCn1c(-c2nonc2N)nc2cnc(Oc3cccc(NC(=O)c4ccc(OCCN(C(C)C)C(C)C)cc4)c3)cc21,97,10,63
O=C(Cn1c(SCc2cccc(F)c2F)cc(=O)c2ccccc21)N(CCN1CCCCC1)Cc1ccc(-c2ccc(C(F)(F)F)cc2)cc1.O=C(O)C(O)C(O)C(=O)O,99,82,41
CON=Cc1ccn(-c2ccc(O)c3c2C[C@H]2C[C@H]4[C@H](N(C)C)C(O)=C(C(N)=O)C(=O)[C@@]4(O)C(O)=C2C3=O)c1.O=S(=O)(O)O,96,70,3
O=C(NCCCc1ccccc1)c1csc(C2CCCN(C(=O)c3ccc(O)c(-c4cccc5ccccc45)c3)C2)n1 (configuration not stated),97,98,3
N#Cc1ccc(C(=O)Nc2ccc(-c3cccc(CN4CCCC4)c3)cc2)cc1.O=C(O)C(F)(F)F,89,1,17
Cc1cccc2nc(-c3cccc(-c4ccc(NC(=O)c5cccnc5)cc4)c3)[nH]c12,100,45,64
